Bioassay records: PubChem, National Center for Advancing Translational Sciences (NCATS)
The list is not random: actives were taken first. Their share in the collection is about 2.4%.
BRCT inh green – inhibitors of human BRCA1 BRCT-phosphoprotein interaction (green fluorophore); P38398; BRCA1 BRCT-phosphopeptide binding, green fluorescence polarization; Potency, µM (series often up to 76.9 µM), for inactives: top-dose activity change, negative = inhibition, most hits filed as inhibitors; 75,000 compounds, 0.05% hits; AID 875;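 note: potency is the fitted concentration of half-maximal effect; plate controls were peptide without protein for full effect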
Target sequence (P38398 whole entry, looked up): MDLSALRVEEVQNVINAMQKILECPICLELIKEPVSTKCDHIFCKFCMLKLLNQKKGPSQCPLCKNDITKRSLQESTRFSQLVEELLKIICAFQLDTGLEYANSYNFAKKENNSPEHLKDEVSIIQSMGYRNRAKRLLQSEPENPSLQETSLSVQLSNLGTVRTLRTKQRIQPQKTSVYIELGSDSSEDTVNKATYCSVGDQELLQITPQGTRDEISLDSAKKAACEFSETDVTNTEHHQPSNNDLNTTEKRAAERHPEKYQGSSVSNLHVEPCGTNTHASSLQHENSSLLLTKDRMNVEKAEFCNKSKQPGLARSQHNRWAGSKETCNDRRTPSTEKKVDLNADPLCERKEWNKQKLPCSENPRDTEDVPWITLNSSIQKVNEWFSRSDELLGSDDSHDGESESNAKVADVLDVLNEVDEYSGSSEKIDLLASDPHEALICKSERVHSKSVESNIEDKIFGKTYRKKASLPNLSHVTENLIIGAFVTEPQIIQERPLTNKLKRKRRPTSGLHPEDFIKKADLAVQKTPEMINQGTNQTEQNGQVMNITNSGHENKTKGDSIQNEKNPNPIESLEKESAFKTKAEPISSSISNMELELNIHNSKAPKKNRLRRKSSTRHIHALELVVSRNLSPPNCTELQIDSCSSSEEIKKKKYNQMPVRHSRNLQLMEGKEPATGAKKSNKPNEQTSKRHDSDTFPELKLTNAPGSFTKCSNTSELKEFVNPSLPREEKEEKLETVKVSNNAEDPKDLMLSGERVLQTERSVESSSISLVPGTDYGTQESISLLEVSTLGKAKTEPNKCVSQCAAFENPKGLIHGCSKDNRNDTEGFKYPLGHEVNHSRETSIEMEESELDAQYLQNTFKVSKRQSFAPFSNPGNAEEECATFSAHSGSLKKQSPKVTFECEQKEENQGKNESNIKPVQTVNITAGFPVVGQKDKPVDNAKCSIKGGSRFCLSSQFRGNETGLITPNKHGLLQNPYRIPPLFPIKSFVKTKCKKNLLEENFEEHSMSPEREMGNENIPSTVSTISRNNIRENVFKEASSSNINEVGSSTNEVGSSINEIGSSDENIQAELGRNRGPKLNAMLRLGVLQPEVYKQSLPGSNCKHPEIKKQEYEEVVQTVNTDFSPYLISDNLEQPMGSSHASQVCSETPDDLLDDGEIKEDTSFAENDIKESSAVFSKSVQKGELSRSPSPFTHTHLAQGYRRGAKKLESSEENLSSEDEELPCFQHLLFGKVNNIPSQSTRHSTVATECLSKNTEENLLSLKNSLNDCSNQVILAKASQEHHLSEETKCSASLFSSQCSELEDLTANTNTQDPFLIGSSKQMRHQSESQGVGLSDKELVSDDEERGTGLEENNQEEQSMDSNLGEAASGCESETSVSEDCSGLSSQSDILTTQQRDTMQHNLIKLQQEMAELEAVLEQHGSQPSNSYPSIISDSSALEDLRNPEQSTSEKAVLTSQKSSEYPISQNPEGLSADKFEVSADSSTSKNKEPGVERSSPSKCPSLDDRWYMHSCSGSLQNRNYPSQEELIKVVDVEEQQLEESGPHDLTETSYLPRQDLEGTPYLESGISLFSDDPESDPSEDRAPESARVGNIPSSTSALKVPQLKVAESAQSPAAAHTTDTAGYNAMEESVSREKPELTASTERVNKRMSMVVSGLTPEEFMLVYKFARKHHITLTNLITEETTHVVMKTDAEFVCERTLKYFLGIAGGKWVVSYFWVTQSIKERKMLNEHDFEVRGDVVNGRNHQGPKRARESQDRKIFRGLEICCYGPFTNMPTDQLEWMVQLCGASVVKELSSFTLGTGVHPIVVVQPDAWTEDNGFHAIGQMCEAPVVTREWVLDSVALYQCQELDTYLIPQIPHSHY
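Fluorescence polarization: His-tagged BRCT (~35 kDa BRCA1 C-terminus, 250 nM) bound to 100 nM fluorescein-labeled phosphorylated 10-aa BACH1 peptide, pH 7.3 phosphate buffer with DTT and Tween 20. Compounds incubated 12 min at room temperature; inhibition read as lowered polarization.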
Tau fil binding – binders of human tau filaments | P10636 | AID 596 | 71,000 compounds, 2% hits | recombinant tau filaments, thioflavin S fluorescence, 15 h; filaments grown with octadecylsulfate alongside compound | Potency, µM (top dose mostly 57.1 µM), without a hit: top-dose activity change, negative = inhibition;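 note: potency is the fitted concentration of half-maximal effect; % is set by controls: 0 for no effect and ±100 for the full control effect; actives lower thioflavin S fluorescence by blocking filaments or displacing dye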
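His-tagged recombinant human tau (exons 2, 3, 10; 1 uM final) fibrillized with 30 uM sodium octadecylsulfate, 15 h at 37 C, in pH 7.4 HEPES buffer with 10 uM thioflavine S and 5 mM DTT. Reduced ThS fluorescence (450/510 nm) marks activity.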
Pol III holo inh – blocks replication by bacterial DNA polymerase III holoenzyme. AID 603. Potency, µM (series often up to 57.1 µM), for inactives: at the top dose activity change, negative = inhibition. reconstituted DNA polymerase III holoenzyme replication, biochemical. 71,000 compounds, 0.25% hits; note: potency is the fitted concentration of half-maximal effect; % is set by controls: 0 for no effect and ±100 for the full control effect
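Reconstituted *E. coli* holoenzyme (0.35 nM Pol III, 1 nM beta, 154 nM SSB, 2 nM primase) was preincubated with compound for 15 min at RT. Synthesis on 1.4 nM ssM13Gori ran 35 min, then was stopped with PicoGreen/EDTA and read as dsDNA fluorescence.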
TsaE inh – YjeE (TsaE) inhibition, E. coli | purified YjeE enzyme, qHTS inhibition assay | P0AF67 | Potency, µM | 71,000 compounds, 0.05% hits
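Purified YjeE (10 uM) with BODIPY Texas Red-labeled ADP probe (2 uM); compounds pin-transferred, 15 min at room temperature. Binding inhibition read as decreased fluorescence polarization; ADP titration as control.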
BRCT PPI red – inhibitors of human BRCA1 BRCT-phosphoprotein interaction (red fluorophore); P38398; AID 892; Potency, µM (titrated, usually from 76.9 µM), without a hit: at the highest dose activity change, negative = inhibition, most hits filed as inhibitors; BRCT-phosphopeptide binding, red fluorescence polarization; 75,000 compounds, 0.03% hits; note: % is set by controls: 0 for no effect and ±100 for the full control effect
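Fluorescence polarization: 100 nM His-tagged BRCA1 BRCT with 100 nM TAMRA-labelled phospho-BACH1 decapeptide, phosphate buffer pH 7.3 with 150 mM NaCl, DTT, 0.01% Tween 20; 12 min RT. Binding inhibition seen as FP decrease.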
Hsp90 Hop PPI – changes Hsp90-Hop TPR2A binding signal, up or down. AlphaScreen TPR2A-His6 binding biotin-Hsp90 C-terminal peptide. Potency, µM (top dose mostly 57 µM), for the others: at the highest dose activity change, negative = inhibition. 71,000 compounds, 0.44% hits. AID 595; active = well fitted curve in either direction with a large enough effect; inconclusive = small, poorly fitted or top-dose-only effect, or another doubt; note: potency is the fitted concentration of half-maximal effect; % is set by controls: 0 for no effect and ±100 for the full control effect
The depositor's hits bear a star; i = inactive; ? = inconclusive; / = no result given; ! = not active in a repeat; [ ] = dose if it differs, or a comment. Unless noted, calls come from the whole dose curve; as a rule, active = well fitted curve in the direction sought with a large enough effect; inconclusive = small, poorly fitted or top-dose-only effect, or another doubt; inactive = no such curve, though single readings can be large; an effect the other way counts as inactive or inconclusive.

SMILES	BRCT inh green	Tau fil binding	Pol III holo inh	TsaE inh	BRCT PPI red	Hsp90 Hop PPI
O=C(NCCO)c1ccc(Cc2nc3ccccc3[nH]2)cc1	-2%	/	/	/	0%	/
COc1ccc(CCNC(=O)c2ccc3nc(-c4ccco4)c(-c4ccco4)nc3c2)cc1OC	-2%	3.2µM*	1%	i	-1%	-15%
COc1ccc(-c2csc(NCc3ccco3)n2)cc1C	1%	13µM*	-7%	i	1%	-23%
COCCCn1c(=N)c(C(=O)NCc2ccc3c(c2)OCO3)cc2c(=O)n3cccc(C)c3nc21	3%	3.2µM*	-1%	i	1%	-2%
C[C@]12C=CC(=O)C=C1CC[C@@H]1[C@H]3C[C@@H](O)[C@](O)(C(=O)CO)[C@]3(C)C[C@H](O)[C@]12F	/	6%	-3%	i	/	-6%
Cc1ccccc1Cn1ccc(NC(=O)c2cc3nc(-c4ccco4)cc(C(F)(F)F)n3n2)n1	1%	-26%	-2%	i	0%	-2%
Cc1cc(NC(=O)Cc2cccs2)no1	-1%	16µM*	-14%	i	-9%	-17%
Cc1cc(Cl)ccc1Nc1sc(C(=O)c2cc3cc(Cl)ccc3o2)c(N)c1C#N	1%[15.4 µM]	3.2µM*	-1%[11.4 µM]	i	1%[15.4 µM]	-7%[11 µM]
c1ccc(CSc2nnc3c(n2)OC(c2ccco2)Nc2ccccc2-3)cc1 (configuration not stated)	-1%	4µM*	-2%[11.4 µM]	i	-2%	-12%[11 µM]
CCCC(=O)c1cc2cc(Cl)ccc2oc1=O	-1%	148%	4%	i	-2%	?
Cc1cc(Cc2cc(C)c(N)cc2N)c(N)cc1N	-6%[15.4 µM]	196%[11.4 µM]	-17%[11.4 µM]	i	-2%[15.4 µM]	-16%[11 µM]
Cc1cc(=O)cc(C)n1-c1ccccc1N1CCOCC1	-2%	7.9µM*	-12%	i	-6%	-14%
Cc1ccc(C(=O)Nc2ccc3c(c2)OCO3)o1	-1%	20µM*	1%	i	0%	-6%
O=[N+]([O-])c1ccc2ncccc2c1CCc1c([N+](=O)[O-])ccc2ncccc12	0%[15.4 µM]	-14%[11.4 µM]	-5%[11.4 µM]	i	-1%[15.4 µM]	-2%[11 µM]
CN(C)CC(C)(C)CNC(=O)c1ccc(Cc2nc3ccccc3[nH]2)cc1	-2%	/	/	/	0%	/
Cc1occc1C(=O)Nc1ccc2ccccc2c1	-1%	10µM*	-6%	i	1%	-1%
O=S(=O)(O)c1cc(O)c2c(O)c(N=Nc3cccc4ccccc34)c(S(=O)(=O)O)cc2c1	-1%[15.4 µM]	?	-6%[11.4 µM]	i	-2%[15.4 µM]	?
CN(C)CCCNCCCN	0%	2%	-2%	i	1%	-5%
COc1ccc(N2CCN(C(=O)C(C)(C)Oc3ccc(Cl)cc3)CC2)cc1	-3%	13µM*	1%	i	-1%	-5%[2.3 µM]
Cc1cc(N2CCN(c3nc(N4CCOCC4)nc4ccccc34)CC2)c2ccccc2n1	-1%	-8%	-21%	i	0%	-7%
COc1cc(C(=O)N(CCc2ccccc2)C2CC3CCC(C2)N3C)cc(OC)c1OC (configuration not stated)	-2%	3%	-6%	i	0%	0%
CCOC(=O)c1nn(-c2ccc(OC)cc2)c(=O)c2c(N)scc12	-2%	16µM*	-2%	i	-2%	-13%
O=S(=O)(O)c1cc(O)c2c(N=Cc3ccccc3O)cc(S(=O)(=O)O)cc2c1	0%[15.4 µM]	18%[11.4 µM]	-17%[11.4 µM]	i	3%[15.4 µM]	-5%[11 µM]
O=c1cc(O)cc(/C=C\c2ccc(O)c(O)c2)o1	5%	1%	6.3µM*	i	-8%	13µM*
Oc1ccc(CN2CCN(Cc3ccccc3)CC2)c2cccnc12	0%	-24%	-1%	i	1%	4µM*
SMILES	BRCT inh green	Tau fil binding	Pol III holo inh	TsaE inh	BRCT PPI red	Hsp90 Hop PPI
N#Cc1c(N2CCCC2)nc(N)c2c(N)nc(N3CCCC3)cc12	5%	-26%	0%	i	-4%	25µM*
COc1ccc2ccccc2c1C(O)c1nccn1C (configuration not stated)	13µM*	i	48%	i	?	-4%
N#C/C(C(N)=O)=c1/ccc2c(c1)N1C3=C(CCCC3)CC3CCCCC31N=2 (configuration not stated)	-1%	5µM*	1%	40µM*	-1%	?
CCOCCCn1c(=NC(=O)c2cccnc2)c(C(=O)OCC)cc2c(=O)n3ccccc3nc21	-2%	-10%	-5%	i	2%	-11%
O=c1/c(=C/c2ccccn2)sc2nc3ccccc3n12	-4%	0.5µM*	8%[11.4 µM]	i	0%	-3%[11 µM]
O=Cc1cccc(Br)c1	-2%	-18%	-4%	i	-1%	-1%
O=C1c2ccccc2C(=O)c2c1ccc(O)c2O	-7%	/	/	/	-3%	/
COc1cccc(Nc2ncc3nc(-c4cc(F)cc(F)c4)c(=O)n(CCC#N)c3n2)c1	28%	0.79µM*	3%	i	0%	-8%
CCCCCC[C@@H]([C@H](C)O)n1cnc2c(N)ncnc21	1%	-5%	-5%	i	-2%	-3%
C[C@H](N)C1CCC(C(=O)Nc2ccncc2)CC1 (some centres not stated)	-2%	-2%	-7%	i	-2%	-4%
CCN(CCO)CCCC(C)Nc1ccnc2cc(Cl)ccc12 (configuration not stated)	-3%[3.08 µM]	/	/	/	-2%	/
Cc1c2oc3c(C)ccc(C(=O)N[C@@H]4C(=O)N[C@H](C(C)C)C(=O)N5CCC[C@H]5C(=O)N(C)CC(=O)N(C)[C@@H](C(C)C)C(=O)O[C@@H]4C)c3nc-2c(C(=O)N[C@@H]2C(=O)N[C@H](C(C)C)C(=O)N3CCC[C@H]3C(=O)N(C)CC(=O)N(C)[C@@H](C(C)C)C(=O)O[C@@H]2C)c(N)c1=O	0%	43%	0.02µM*	i	-5%	-3%
FC(F)(F)c1cc(CN2CC[C@@]3(CCCNC3)C2)cc(C(F)(F)F)c1	-4%	5%	0%	i	-2%	1%
CNc1ccc([N+](=O)[O-])cc1	-7%	-15%	-4%	?	-6%	0%
O=c1c(-c2ccc(F)c(F)c2)nc2cncnc2n1Cc1ccc(F)cc1	-1%	16µM*	-6%	i	-2%	-12%
CCCCCCN	-1%	0%	3%	i	2%	-3%
COc1ccc2nc(N3CCCCC3)c(C#N)cc2c1	-4%	i	-2%	i	0%	25µM*
